Here are results for 37 compounds from PubChem BioAssay (NCI).

About 83,000 compounds went through this panel and 20% of them were active in at least one assay; those are over-represented in the sample as a whole.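 Treatment: one concentration, 48 hours, 96-well format. Scoring: percent growth, with anything below 10 considered active.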 Activity calls are given as the source filed them.

The first assay deals with BT-549 breast. Kind of assay: NCI-60 one-dose screen, 48 h (100 = growth as untreated, 0 = no growth, -100 = all killed). The conditions noted are these: 10 µM.
As for `CC(=O)Nc1ccc(-c2cn(-c3cccc(C(=O)Nc4ccc(F)c(C(F)(F)F)c4)c3)nn2)cn1`, the growth is 103% (inactive).

Take `C#CCNC(=O)CCC(=O)OC[C@]12CC[C@@H](C(=C)C)[C@@H]1C1CC[C@@H]3[C@@]4(C)CCCNC(C)(C)[C@@H]4CC[C@@]3(C)[C@]1(C)CC2` (stereo partly specified): the growth was 11% (inactive). On the same count and under the same terms, the same measure for `COc1ccc2[nH]cc(/C=N/Nc3ccc(Br)cn3)c2c1`: -2.65% (active); for `[2H]C([2H])([2H])Oc1ccc2ncc(C#Cc3cncc(C(=O)Nc4ccc(CN5CCN(C)CC5)c(C(F)(F)F)c4)c3)n2n1`: -57.5% (active); for `COc1ccc(CN2[C@H](C(=O)NCc3ccc(C(=O)NO)cc3)Cc3c([nH]c4ccccc34)[C@H]2C2CC2)cc1`: 58.6% (inactive).

Turning to `O=c1cc(-c2ccccc2)oc2cc(OCCCCNCc3ccccc3)cc(O)c12`, the growth is 78.5% (inactive). For the compound `O=c1[nH]c2ccccc2cc1CSc1ccc(Nc2nccc(-c3ccc(C(F)(F)F)cc3)n2)cc1`, the growth was 31.7% (inactive).

Take `CN(C)c1ccc(/C=C/c2nc3ccccc3c(=O)n2CC(=O)Nc2ccccc2)cc1`: the growth was -1.24% (active). Same read-out and setting: in the case of `Cc1ccc(-c2nc(Nc3ccc(C)c(S(N)(=O)=O)c3)c3ccccc3n2)cc1` it was 104% (inactive).

The next assay relates to MDA-MB-435 melanoma. The assay is described as above. The note with it: 10 µM.
As for `COc1cc(/C=C/C(=O)c2ccc(C(F)(F)F)cc2)ccc1Oc1nc(Nc2ccc(F)cc2)nc(N(C)C)n1`, the growth was 80.1% (inactive). `Cc1ccc(/C=C/C(=O)c2ccc(NC(=O)CSc3nnc(-c4c[nH]c5ccccc45)n3-c3ccccc3)cc2)c(C)c1`: the growth was 49.5% (inactive). Same read-out and setting: in the case of `COc1ccc(/C=C/C(=O)c2ccc(S(=O)(=O)NCCNc3nc(Nc4ccc(F)cc4)nc(N(C)C)n3)cc2)cc1` it was 25.1% (inactive); in that of `N#Cc1c(-c2ccc(Cl)cc2)cc(-c2ccccc2)nc1OCc1ccccc1`, 96.1% (inactive); in that of `Nc1nnc(-c2c[nH]c3ncccc23)c(-c2c[nH]c3ccc(Br)cc23)n1`, 47.2% (inactive). Turning to `CC(=O)OC[C@@]1(C)C2CC[C@]3(C)C(CC=C4C5CC(C)(C)CC[C@]5(C(=O)Nc5ccccc5)CC[C@]43C)[C@@]2(C)C[C@@H](OC(C)=O)[C@@H]1OC(C)=O` (stereo partly specified), the growth is 45.7% (inactive).

Take `O=C(CSc1nnc(-c2c[nH]c3ccccc23)n1-c1ccccc1)Nc1ccc(C(=O)/C=C/c2cccc([N+](=O)[O-])c2)cc1`: the growth was 98.9% (inactive). In the case of `C/C(=C\c1ccc(O)cc1O)c1ccc2ccc(O)cc2[o+]1`, the growth is 21.4% (inactive). As for `CCCCOc1ccc(Nc2nc3ccccc3nc2Nc2ccc(OCCCC)cc2)cc1`, the growth is 88.4% (inactive). Regarding `Nc1nc(Nc2ccc(Cl)cc2)nn1Cc1cccc(Br)c1`, the growth was 36.7% (inactive). Still for that read-out and setting: the same measure for `COc1ccc(/C=N/N=C(\C)c2ccc3c(c2)Nc2ccccc2S3)cc1O`: 34.7% (inactive); for `O=C(CSc1nnc(-c2c[nH]c3ccccc23)n1-c1ccccc1)c1ccc(Br)cc1`: 40.9% (inactive). As for `COC(=O)c1c(C(=O)OC)c2n(c1C)[C@@H]([C@@H](C)[C@H]1CC[C@H]3[C@@H]4CCC5=CC(=O)CC[C@]5(C)[C@H]4CC[C@]13C)SC2`, the growth was 22.4% (inactive). As for `COc1ccc(C(=O)/C=C/c2cc(C(F)(F)F)cc(C(F)(F)F)c2)cc1S(N)(=O)=O`, the growth is -69.2% (active). Consider `CCCn1c(O)c(N=Nc2nc(-c3cc4ccccc4oc3=O)cs2)c2cc(Br)ccc21`, for which the growth was 105% (inactive).

In the case of `O/N=C(\CSc1nnc(-c2c[nH]c3ccccc23)n1-c1ccccc1)c1ccc(Br)cc1`, the growth was -100% (active). Take `CC(=O)Oc1ccccc1C(=O)Oc1ccc(C(=O)/C=C/c2ccncc2)cc1`: the growth is 23.2% (inactive). Consider `CC(=O)C1=C(C)NC(SCC(=O)Nc2ccc(S(=O)(=O)Nc3cc(C)on3)cc2)=NC1c1ccccc1` (stereo unspecified), for which the growth is 99.6% (inactive). Turning to `COc1cc2c3c(n(CCCn4ccnc4)c(=O)c2cc1OC)-c1nc2c(cc1C3=O)OCO2`, the growth is 52.2% (inactive).

For `O=S(=O)(Nc1ncccn1)c1ccc(-n2c(-c3ccc(Br)cc3)nc(-c3ccccc3)c2-c2ccccc2)cc1`, the growth was 42.7% (inactive). On to `COc1ccc(-c2cc(C(=O)N=Nc3c(O)[nH]c4ccc(Br)cc34)c3ccccc3n2)cc1`, for which the growth is 52.7% (inactive). On the same count and under the same terms, the same measure for `CCOC(=O)CNC(=O)CN(Cc1ccccc1)C(=O)[C@@]1(C)CCC[C@]2(C)[C@H]3CC4C(C(C)C)=C[C@]3(CC[C@H]21)[C@@H]1C(=O)CCC(=O)[C@H]41`: 70.6% (inactive). On to `CC1(c2ccccc2)NC(=O)N(CC(=O)Nc2ccc(C(=O)/C=C/C=C/c3ccccc3)cc2)C1=O` (stereo unspecified), for which the growth was 37.1% (inactive).

`O=c1c2ccccc2nc(COc2ccccc2)n1/N=C/c1ccc(F)cc1`: the growth is 86.2% (inactive). As to `COc1ccc(-c2cc(-c3cc(C(=O)c4ccccc4)n4ccc(C)cc34)nc(N)c2C#N)cc1`, the growth was 78.5% (inactive).

Turning to `COc1cc(C2CC(c3ccc(C)cc3)=Nc3c(N)nc(N)nc3N2)ccc1Oc1nc(Nc2ccc(F)cc2)nc(N(C)C)n1` (stereo unspecified), the growth was 63.2% (inactive). Regarding `O=C(Nc1cccc(C(F)(F)F)c1)c1cncc(C#Cc2cnc3ccc(N4CCOCC4)nn23)c1`, the growth was 4.32% (active). On the same count and under the same terms, in the case of `CC(=O)Nc1ccc(-c2cn(-c3cccc(C(=O)Nc4ccc(F)c(C(F)(F)F)c4)c3)nn2)cn1` it was 59.7% (inactive). `CN(C(=O)c1ccc(C(F)(F)F)cc1C(F)(F)F)c1sc2c(c1C#N)CCC(=O)C2`: the growth is 101% (inactive). Same read-out and setting: the same measure for `C#CCNC(=O)CCC(=O)OC[C@]12CC[C@@H](C(=C)C)[C@@H]1C1CC[C@@H]3[C@@]4(C)CCCNC(C)(C)[C@@H]4CC[C@@]3(C)[C@]1(C)CC2` (stereo partly specified): -32.2% (active); for `COc1ccc2[nH]cc(/C=N/Nc3ccc(Br)cn3)c2c1`: 13.8% (inactive).

On to `[2H]C([2H])([2H])Oc1ccc2ncc(C#Cc3cncc(C(=O)Nc4ccc(CN5CCN(C)CC5)c(C(F)(F)F)c4)c3)n2n1`, for which the growth is -67.2% (active). For `COc1ccc(CN2[C@H](C(=O)NCc3ccc(C(=O)NO)cc3)Cc3c([nH]c4ccccc34)[C@H]2C2CC2)cc1`, the growth was 18.1% (inactive). Regarding `O=c1cc(-c2ccccc2)oc2cc(OCCCCNCc3ccccc3)cc(O)c12`, the growth is -31.5% (active). With `O=c1[nH]c2ccccc2cc1CSc1ccc(Nc2nccc(-c3ccc(C(F)(F)F)cc3)n2)cc1`, the growth was 63.3% (inactive). For `CN(C)c1ccc(/C=C/c2nc3ccccc3c(=O)n2CC(=O)Nc2ccccc2)cc1`, the growth is 60.2% (inactive).

Consider `Cc1ccc(-c2nc(Nc3ccc(C)c(S(N)(=O)=O)c3)c3ccccc3n2)cc1`, for which the growth was 74.6% (inactive).
